Assay results from PubChem BioAssay.
“And” between values parts separate entries of the source, which are not always exact repeats. Equal entries are not always repeated. The source made the active and inactive calls.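 The calls were made as follows, unless noted: active = compounds whose cell count with miR-34 switched on is under 0.7 times the count with it off; inactive = the rest.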 Residues, ends and D or L forms follow the SMILES beside them.

Assays:
[1] = liver-stage malaria parasite growth inhibition, primary screen, cell-based, HepG2, luciferase luminescence, HepG2 viability (AID 624349; in the data active = parasite load remaining mostly below about 12%, no sharp cut-off; inactive = mostly above about 10%;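 also: 100% = mean of DMSO negative control wells on the same plate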); details: P. berghei liver stage in HepG2, luciferase luminescence, concentration not given here; parasite load remaining: stronger effect = lower value; viability: measured here: HepG2 viability without parasites
[2] = differential killing of epithelial or mesenchymal cells, primary screen, imaging, PC-3E GFP, TEM4-18 mCherry, co-culture (AID 1345086;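 active = compounds killing one labelled cell type while sparing the other, by normalised counts and ratio limits, not self-fluorescent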;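 as to all read-outs here: cells exposed to compound for 72 h before imaging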;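 as to red/green cell ratio (normalised): normalised mesenchymal count divided by normalised epithelial count so high means epithelial killing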); details: imaging cell counts, at 1 µM; for red/green cell ratio (normalised): actives lie on both sides, counts scaled to control wells, 1 = unselective
[3] = sensitizers of A549 cells to miR-34 induction, primary screen, imaging, A549 dox-inducible miR-34, nuclei and caspase counts (AID 1347080); details: A549 miR-34 inducible, Hoechst nuclei count, 48 h
[4] = survival rescue of mitochondrial mutant cells in low glucose, primary screen, MELAS cybrids, Rieske KO mouse fibroblasts, CellTiter-Glo (AID 1508586;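 active = mean z-score across replicates of 1.96 or higher in either the MELAS or the Rieske mutant cell line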;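 also: z relative to plate mean and SD of compound and empty wells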)
[5] = target: NAD(+) hydrolase SARM1 (Homo sapiens) (UniProt Q6SZW1); assay: SARM1 TIR NADase inhibitors, cell lysate, NAD-Glo luminescence (AID 1508614;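 active = compound whose remaining NAD level is above about 45 nM, limit read from the data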;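 also: higher remaining NAD means stronger inhibition of SARM1 NADase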); details: SAM-TIR HEK293T lysate NADase, at 1 µM, stronger effect = higher value
Chain of NAD(+) hydrolase SARM1 (Homo sapiens) (Q6SZW1 whole entry, looked up): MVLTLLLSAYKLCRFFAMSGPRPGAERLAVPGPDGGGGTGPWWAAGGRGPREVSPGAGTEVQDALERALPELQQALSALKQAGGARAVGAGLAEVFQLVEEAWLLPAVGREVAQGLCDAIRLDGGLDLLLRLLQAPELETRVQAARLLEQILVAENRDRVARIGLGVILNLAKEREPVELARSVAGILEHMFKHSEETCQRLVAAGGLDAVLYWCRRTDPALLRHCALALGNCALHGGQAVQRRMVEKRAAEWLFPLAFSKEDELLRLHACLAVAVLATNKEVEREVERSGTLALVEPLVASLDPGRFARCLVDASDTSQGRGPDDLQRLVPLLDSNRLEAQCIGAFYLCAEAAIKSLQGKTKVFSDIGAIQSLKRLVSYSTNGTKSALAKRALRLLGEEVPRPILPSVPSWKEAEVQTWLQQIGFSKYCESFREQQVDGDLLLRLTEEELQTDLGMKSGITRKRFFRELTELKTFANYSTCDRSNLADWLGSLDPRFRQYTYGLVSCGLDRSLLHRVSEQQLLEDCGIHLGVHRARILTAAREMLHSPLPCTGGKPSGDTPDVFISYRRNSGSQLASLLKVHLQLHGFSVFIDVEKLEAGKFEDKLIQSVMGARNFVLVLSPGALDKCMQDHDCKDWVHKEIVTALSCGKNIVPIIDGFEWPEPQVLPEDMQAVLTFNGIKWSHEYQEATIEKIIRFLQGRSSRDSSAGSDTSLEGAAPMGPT

[6] = viability rescue of complex I mutant cybrids, primary screen, cell-based, galactose medium, ATP luminescence (AID 1645843;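 active = z-score of at least 1.8 in each of two replicates, scored against plate mean and spread of sample wells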;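 also: positive z means more ATP and so rescue of galactose-driven cybrid death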); details: complex I mutant cybrid cells, 72 h, stronger effect = higher value
[7] = target: Mitogen-activated protein kinase 7 (Homo sapiens) (UniProt Q13164); assay: ERK5 transactivation activators in reporter cells, primary screen, cell-based, HTS (AID 1508626;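 active = luciferase signal above three times the same-plate solvent-only control wells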;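 also: luciferase driven by Gal4-ERK5 fusion binding five Gal4 sites before minimal TATA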); details: HeLa Gal4-ERK5 transactivation, 18 h, at 5 µM, stronger effect = higher value
Chain of Mitogen-activated protein kinase 7 (Homo sapiens) (Q13164 whole entry, looked up, the tested form may be a part): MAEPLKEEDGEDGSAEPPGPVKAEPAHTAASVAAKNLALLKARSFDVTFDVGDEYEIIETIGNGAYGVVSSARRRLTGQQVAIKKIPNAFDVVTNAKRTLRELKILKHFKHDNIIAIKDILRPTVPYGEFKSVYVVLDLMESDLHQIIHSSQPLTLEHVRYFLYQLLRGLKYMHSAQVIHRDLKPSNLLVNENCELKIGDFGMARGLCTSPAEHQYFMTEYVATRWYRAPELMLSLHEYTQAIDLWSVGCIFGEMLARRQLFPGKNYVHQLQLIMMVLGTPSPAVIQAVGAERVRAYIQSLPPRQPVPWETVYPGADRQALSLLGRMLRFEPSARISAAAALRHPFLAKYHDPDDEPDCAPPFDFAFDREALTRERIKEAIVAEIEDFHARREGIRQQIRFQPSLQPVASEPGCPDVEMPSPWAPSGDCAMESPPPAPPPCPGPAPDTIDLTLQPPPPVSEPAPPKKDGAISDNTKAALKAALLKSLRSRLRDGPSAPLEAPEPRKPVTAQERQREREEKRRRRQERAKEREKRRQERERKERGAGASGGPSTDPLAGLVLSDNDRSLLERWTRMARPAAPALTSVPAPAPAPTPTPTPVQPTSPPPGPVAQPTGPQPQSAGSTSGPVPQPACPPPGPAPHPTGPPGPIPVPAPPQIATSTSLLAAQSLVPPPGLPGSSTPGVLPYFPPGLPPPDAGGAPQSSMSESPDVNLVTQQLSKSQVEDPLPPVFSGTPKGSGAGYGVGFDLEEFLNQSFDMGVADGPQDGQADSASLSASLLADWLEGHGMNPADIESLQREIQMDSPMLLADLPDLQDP

[8] = hESC survival regulators, cell-based (AID 493140; call rule not given here;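 also: cells exposed to compounds for four days before counting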); details: human embryonic stem cell survival screen; stronger effect = higher value
[9] = measured here: epithelial PC-3E GFP cell survival
[10] = measured here: mesenchymal TEM4-18 mCherry cell survival
[11] = stronger effect = lower value, cell number ratio, induced over uninduced
[12] = measured here: relative caspase fold change +Dox/-Dox
[13] = measured here: total cells with miR-34 induction, stronger effect = lower value
[14] = measured here: total cells without miR-34 induction
[15] = MELAS cybrid survival, CellTiter-Glo 48 h, stronger effect = higher value
[16] = Rieske KO mouse fibroblast survival, CellTiter-Glo 72 h

With `NC1CCN(c2c(F)cc3c(=O)c(C(=O)O)cn(C4CC4)c3c2Cl)C1` (configuration not stated) the parasite load remaining [1] was 12.5% (inactive), the viability [1] was 73% and the red/green cell ratio (normalised) [2] was 1.1 (inactive) and 0.63 (inactive). The normalised cell number [2, 9] was 1 and 1.34, the normalised cell number [2, 10] was 1.09 and 0.84 and the fold change [3, 11] was 0.917 (inactive) and 0.881 (inactive). For the same compound, the fold change [3, 12] was 1.1 and 1.36, the cell count [3, 13] was 7910 and 9140 and the cell count [3, 14] was 8620 and 10400. For the same compound, the z-score [4, 15] was 0.53 (inactive) and 0.358 (inactive), the z-score [4, 16] was -0.371 and 0.0233 and the remaining NAD [5] was 10 nM (inactive). For the same compound, the z-score [6] was 0.72 (inactive).

With `CC1=C(/C=C/C(C)=C/C=C/C(C)=C/C=C/C=C(C)/C=C/C=C(C)/C=C/C2=C(C)C(=O)CCC2(C)C)C(C)(C)CCC1=O` the parasite load remaining [1] was 32.7% (inactive), the viability [1] was 102% and the red/green cell ratio (normalised) [2] was 1.05 (inactive). For the same compound, the normalised cell number [2, 9] was 0.85, the normalised cell number [2, 10] was 0.9 and the fold change [3, 11] was 0.905 (inactive). The fold change [3, 12] was 1.09, the cell count [3, 13] was 10100 and the cell count [3, 14] was 11200. The z-score [4, 15] was 0.499 (inactive), the z-score [4, 16] was 1.32 and the luciferase signal [7] was 100 AU (inactive). The z-score [6] was 0.415 (inactive).

With `CC1(C)C(C=C(Cl)Cl)C1C(=O)OCc1cccc(Oc2ccccc2)c1` (configuration not stated) the red/green cell ratio (normalised) [2] was 0.81 (inactive), the normalised cell number [2, 9] was 1.23 and the normalised cell number [2, 10] was 1. For the same compound, the fold change [3, 11] was 0.928 (inactive), the fold change [3, 12] was 0.968 and the cell count [3, 13] was 8290. The cell count [3, 14] was 8930 and the remaining NAD [5] was 10 nM (inactive).

With `CC(C)[C@H](NC(=O)[C@H](CC(=O)O)NC(=O)[C@H](CCCCN)NC(=O)[C@@H](N)CCCN=C(N)N)C(=O)N[C@@H](Cc1ccc(O)cc1)C(=O)O` (H-RKDVY-OH) the red/green cell ratio (normalised) [2] was 0.91 (inactive), the normalised cell number [2, 9] was 1.09 and the normalised cell number [2, 10] was 0.99. For the same compound, the fold change [3, 11] was 0.895 (inactive), the fold change [3, 12] was 0.732 and the cell count [3, 13] was 8230. The cell count [3, 14] was 9190 and the remaining NAD [5] was 10 nM (inactive).

For `Nc1ccccc1S(N)(=O)=O`, the survival [8] was 5.17 (inactive), the parasite load remaining [1] was 63.3% (inactive) and the viability [1] was 93.8%. The red/green cell ratio (normalised) [2] was 0.77 (inactive), the normalised cell number [2, 9] was 1.18 and the normalised cell number [2, 10] was 0.91. For the same compound, the fold change [3, 11] was 0.888 (inactive), the fold change [3, 12] was 1.35 and the cell count [3, 13] was 9840. For the same compound, the cell count [3, 14] was 11100, the z-score [4, 15] was 0.695 (inactive) and the z-score [4, 16] was -0.362.

For `C[N+](C)(CCOc1ccccc1)Cc1ccccc1`, the parasite load remaining [1] was 72.5% (inactive) and 56.2% (inactive), the viability [1] was 93.8% and 115% and the red/green cell ratio (normalised) [2] was 0.65 (inactive). The normalised cell number [2, 9] was 1.19, the normalised cell number [2, 10] was 0.77 and the fold change [3, 11] was 0.899 (inactive) and 0.879 (inactive). The fold change [3, 12] was 1.23 and 5.07, the cell count [3, 13] was 9230 and 11800 and the cell count [3, 14] was 10300 and 13400. For the same compound, the z-score [4, 15] was 0.608 (inactive), the z-score [4, 16] was 0.271 and the remaining NAD [5] was 10 nM (inactive).

In the case of `COc1cc(-c2ccc(N=Nc3ccc4c(S(=O)(=O)O)cc(S(=O)(=O)O)c(N)c4c3O)c(OC)c2)ccc1N=Nc1ccc2c(S(=O)(=O)O)cc(S(=O)(=O)O)c(N)c2c1O`, the survival [8] is reported as 5.92 (inactive), the parasite load remaining [1] is reported as 77.2% (inactive) and 55.6% (inactive) and the viability [1] is reported as 74.5% and 64.2%. The red/green cell ratio (normalised) [2] was 1.11 (inactive), the normalised cell number [2, 9] was 1.16 and the normalised cell number [2, 10] was 1.29. For the same compound, the fold change [3, 11] was 0.857 (inactive), the fold change [3, 12] was 0.848 and the cell count [3, 13] was 8930. The cell count [3, 14] was 10400, the z-score [4, 15] was -1.41 (inactive) and the z-score [4, 16] was -1.32.

For `CC(=O)Nc1ccc(OC(C)=O)cc1`, the red/green cell ratio (normalised) [2] was 0.87 (inactive), the normalised cell number [2, 9] was 1.25 and the normalised cell number [2, 10] was 1.09. The fold change [3, 11] was 0.883 (inactive), the fold change [3, 12] was 1.21 and the cell count [3, 13] was 8510. The cell count [3, 14] was 9640 and the remaining NAD [5] was 10 nM (inactive).

In the case of `O=C1C2CC3CC1CC(O)(C3)C2`, the red/green cell ratio (normalised) [2] is reported as 0.85 (inactive), the normalised cell number [2, 9] is reported as 1.16 and the normalised cell number [2, 10] is reported as 0.99. For the same compound, the fold change [3, 11] was 0.951 (inactive), the fold change [3, 12] was 0.928 and the cell count [3, 13] was 9100. The cell count [3, 14] was 9570 and the remaining NAD [5] was 10 nM (inactive).

With `CO[C@H](C(=O)[C@@H](O)[C@@H](C)O)[C@@H]1Cc2cc3cc(O[C@H]4C[C@@H](O[C@H]5C[C@@H](O)[C@H](O)[C@@H](C)O5)[C@@H](O)[C@@H](C)O4)c(C)c(O)c3c(O)c2C(=O)[C@H]1O[C@H]1C[C@@H](O[C@H]2C[C@@H](O[C@H]3C[C@](C)(O)[C@H](O)[C@@H](C)O3)[C@H](O)[C@@H](C)O2)[C@H](O)[C@@H](C)O1` the parasite load remaining [1] was -0.08% (active), the viability [1] was 93% and the red/green cell ratio (normalised) [2] was 0.96 (inactive). The normalised cell number [2, 9] was 0.29, the normalised cell number [2, 10] was 0.28 and the fold change [3, 11] was 0.97 (inactive). The fold change [3, 12] was 0.963, the cell count [3, 13] was 2240 and the cell count [3, 14] was 2320. The z-score [4, 15] was 7.83 (active), the z-score [4, 16] was -1.51 and the z-score [6] was -1.89 (inactive).

For `NC(=O)C(c1ccccc1)(c1ccccc1)C1CCN(CCc2ccc3c(c2)CCO3)C1` (configuration not stated), the red/green cell ratio (normalised) [2] was 1.14 (inactive), the normalised cell number [2, 9] was 1.01 and the normalised cell number [2, 10] was 1.15. For the same compound, the fold change [3, 11] was 0.961 (inactive) and 0.867 (inactive) and 0.884 (inactive), the fold change [3, 12] was 1.17 and 0.544 and 0.774 and the cell count [3, 13] was 7990 and 7300 and 7280. The cell count [3, 14] was 8310 and 8420 and 8230, the z-score [4, 15] was 0.59 (inactive) and -0.239 (inactive) and the z-score [4, 16] was 0.395 and -0.187. The z-score [6] was -0.58 (inactive).

With `CCCCC(CC)CCC(CC(C)C)OS(=O)(=O)O` (configuration not stated) the red/green cell ratio (normalised) [2] was 0.93 (inactive), the normalised cell number [2, 9] was 1.15 and the normalised cell number [2, 10] was 1.07. For the same compound, the fold change [3, 11] was 0.913 (inactive), the fold change [3, 12] was 0.896 and the cell count [3, 13] was 8490. For the same compound, the cell count [3, 14] was 9300 and the remaining NAD [5] was 10 nM (inactive).

For `CCN(CC)CCOCCOC(=O)C(CC)(CC)c1ccccc1`, the red/green cell ratio (normalised) [2] was 1.07 (inactive), the normalised cell number [2, 9] was 0.85 and the normalised cell number [2, 10] was 0.9. For the same compound, the fold change [3, 11] was 0.879 (inactive) and 0.86 (inactive), the fold change [3, 12] was 0.849 and 0.967 and the cell count [3, 13] was 7300 and 7460. The cell count [3, 14] was 8310 and 8670, the z-score [4, 15] was -0.986 (inactive) and the z-score [4, 16] was -0.272. The remaining NAD [5] was 10 nM (inactive) and the z-score [6] was -0.65 (inactive).

With `CC(O)CC(C)(C)O` (configuration not stated) the red/green cell ratio (normalised) [2] was 0.94 (inactive), the normalised cell number [2, 9] was 1 and the normalised cell number [2, 10] was 0.94. The fold change [3, 11] was 0.91 (inactive), the fold change [3, 12] was 0.891 and the cell count [3, 13] was 8730. For the same compound, the cell count [3, 14] was 9590 and the remaining NAD [5] was 10 nM (inactive).

In the case of `Cc1c(C)c2c(c(C)c1O)CCC(C)(C(=O)O)O2` (configuration not stated), the survival [8] is reported as 0.667 (inactive), the parasite load remaining [1] is reported as 201% (inactive) and 66.3% (inactive) and the viability [1] is reported as 117% and 76.7%. The red/green cell ratio (normalised) [2] was 0.84 (inactive), the normalised cell number [2, 9] was 1.17 and the normalised cell number [2, 10] was 0.98. For the same compound, the fold change [3, 11] was 0.854 (inactive), the fold change [3, 12] was 1.44 and the cell count [3, 13] was 8370. The cell count [3, 14] was 9800, the z-score [4, 15] was -0.259 (inactive) and the z-score [4, 16] was -0.0183.

For `O=C(Nc1ccccc1)c1ccccc1O`, the parasite load remaining [1] was 67.6% (inactive), the viability [1] was 101% and the red/green cell ratio (normalised) [2] was 1 (inactive). The normalised cell number [2, 9] was 1.39, the normalised cell number [2, 10] was 1.39 and the fold change [3, 11] was 0.912 (inactive) and 0.877 (inactive). For the same compound, the fold change [3, 12] was 0.72 and 3.66, the cell count [3, 13] was 7720 and 10000 and the cell count [3, 14] was 8460 and 11400. The z-score [4, 15] was -0.183 (inactive), the z-score [4, 16] was -0.206 and the remaining NAD [5] was 10 nM (inactive).
